# ± gives the standard deviation of the averaged measurements.
# Tested on: Caenorhabditis elegans N2
# Experiment: egg-laying rate relative to DMSO control (serotonin + nicotine background) (fraction of control); higher = more egg-laying
# Conditions: background: 12.3 mM serotonin + 7.7 mM nicotine; 60 µM; 1 h
# Protocol: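 About 20 young-adult wild-type C. elegans (N2) per well in 96-well plates were exposed to 60 uM compound for 1 h at room temperature, either in M9 buffer (to find stimulators) or in 12.3 mM serotonin + 7.7 mM nicotine (NS, to find inhibitors). Eggs per worm per hour were counted by automated imaging and normalised to the mean of proximal DMSO control wells. Values average the primary screen and two retests of the worm-active (wactive) Egl modulators.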
row,Structure (SMILES),egg-laying rate
1,CCOc1ccc(/C=C/[N+](=O)[O-])cc1 [wact-385],0.313 ± 0.11

# From the supplement of paper PMC9402605
